# Source: PubChem BioAssay AID493100 (Broad Institute, 2011)
# Entries with a potency or affinity are not part of this list. Results filed as inconclusive are left out. The source made the active and inactive calls.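 How the source made its calls: active means decreasing signal in every run, fitted half-effect dose at most ten times the top valid dose; inconclusive means runs disagree, weak flat effect, or poor curve fit; inactive means every run inactive, signal rises included.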
# Test: blockers of SFLLRN-triggered platelet ATP secretion – cell-based, human platelets, luminescence, dry powder, dose response (AID 493100)
# Conditions: SFLLRN-induced ATP dense granule secretion; series mostly up to 35 µM; activity change, negative = inhibition: at the top concentration
row,Structure (SMILES),"activity change, negative = inhibition"
1,C/C(=N\NC(=O)c1ccccc1)c1ccc(NC(=O)C(F)(F)F)cc1,2.81% (inactive)
2,CCCC(=O)Nc1cccc(NC(=O)c2ccc(OC)cc2)c1,-16.3% (inactive)
3,CC(=O)Nc1cccc(NC(=O)c2ccccc2Cl)c1,-10.5% (inactive)
4,CCCC(=O)Nc1cccc(NC(=O)c2cccc([N+](=O)[O-])c2)c1,-9.94% (inactive)
5,CC(=O)Nc1cccc(NC(=O)c2cccc(Cl)c2)c1,-16.2% (inactive)
6,NNC(=O)C1CCCC1,4.1% (inactive)
7,O=C(Nc1cccc(NC(=O)c2ccccc2Cl)c1)c1ccco1,-5.54% (inactive)
8,C/C(=N\NC(=O)C1CCCC1)c1ccc(Cl)cc1,-1.57% (inactive)
9,CCCC(=O)Nc1cccc(NC(=O)c2cccnc2)c1,-1.9% (inactive)
10,CCCC(=O)Nc1cccc(NC(=O)c2cccc(Oc3ccccc3)c2)c1,-0.033% (inactive)
11,CCCC(=O)Nc1cccc(NC(=O)c2ccco2)c1,-14.2% (inactive)
12,CCCC(=O)Nc1cccc(NC(=O)c2ccc(C)cc2)c1,-4.26% (inactive)
13,CCCC(=O)Nc1cccc(NC(=O)c2ccccc2OC)c1,-17.9% (inactive)
14,CCCC(=O)Nc1cccc(NC(=O)c2cnc3ccccc3c2)c1,-1.45% (inactive)
15,CC(=O)Nc1ccc(/C=N/NC(=O)CC2CCCCC2)cc1,-15.4% (inactive)
16,CCCC(=O)Nc1cccc(NC(=O)c2ccc(F)cc2)c1,-5.49% (inactive)
17,O=C(Nc1cccc(NC(=O)c2ccccc2Br)c1)c1ccccc1,-19.6% (inactive)
18,CC(=O)N/N=C(\C)c1ccc(NC(=O)C2CC2)cc1,-2.3% (inactive)
19,CC(=O)Nc1c(C#N)c(-c2ccccc2)c(C#N)c(=O)n1-c1ccc(C)cc1,2.86% (inactive)
20,CC(=O)c1ccc(NC(=O)C(F)(F)F)cc1,4.41% (inactive)
21,CCCC(=O)Nc1cccc(NC(=O)c2cccc(S(C)(=O)=O)c2)c1,-7.48% (inactive)
22,CCCC(=O)Nc1cccc(NC(=O)c2ccc(S(C)(=O)=O)cc2)c1,0.039% (inactive)
23,CCCCC(=O)Nc1cccc(NC(=O)c2ccccc2Br)c1,-0.702% (inactive)
24,CCCC(=O)Nc1cccc(NC(=O)c2cccc(-c3ccccc3)c2)c1,-4.16% (inactive)
25,CCCC(=O)Nc1cccc(NC(=O)c2ccc(C(F)(F)F)cc2)c1,-9.62% (inactive)
26,O=Cc1ccc(NC(=O)C(F)(F)F)cc1,-3.78% (inactive)
27,CCCC(=O)Nc1cccc(NC(=O)c2ccc(Cl)cc2)c1,1.1% (inactive)
